Source: PubChem BioAssay
A number with no mark means an inactive call. Calls of active or inactive are those of the source.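 The calls were made as follows, unless noted: active = mean inhibition over 43.08%, the solvent-only control mean plus 3 SD; inactive = the rest.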

Biological target: Nuclear receptor coactivator 3 (Homo sapiens) (UniProt Q9Y6Q9)
Assay: SRC3 coactivator transcriptional activity inhibitors, confirmation, cell-based, luminescence, quadruplicate (AID 588792);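 also: 0% = DMSO treated cells and 100% = gossypol at 36 µM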
Details: HEK293 GAL4-SRC3 luciferase reporter, at 3.6 µM, active compounds read high

Sequence of Nuclear receptor coactivator 3 (Homo sapiens) (Q9Y6Q9 whole entry, looked up): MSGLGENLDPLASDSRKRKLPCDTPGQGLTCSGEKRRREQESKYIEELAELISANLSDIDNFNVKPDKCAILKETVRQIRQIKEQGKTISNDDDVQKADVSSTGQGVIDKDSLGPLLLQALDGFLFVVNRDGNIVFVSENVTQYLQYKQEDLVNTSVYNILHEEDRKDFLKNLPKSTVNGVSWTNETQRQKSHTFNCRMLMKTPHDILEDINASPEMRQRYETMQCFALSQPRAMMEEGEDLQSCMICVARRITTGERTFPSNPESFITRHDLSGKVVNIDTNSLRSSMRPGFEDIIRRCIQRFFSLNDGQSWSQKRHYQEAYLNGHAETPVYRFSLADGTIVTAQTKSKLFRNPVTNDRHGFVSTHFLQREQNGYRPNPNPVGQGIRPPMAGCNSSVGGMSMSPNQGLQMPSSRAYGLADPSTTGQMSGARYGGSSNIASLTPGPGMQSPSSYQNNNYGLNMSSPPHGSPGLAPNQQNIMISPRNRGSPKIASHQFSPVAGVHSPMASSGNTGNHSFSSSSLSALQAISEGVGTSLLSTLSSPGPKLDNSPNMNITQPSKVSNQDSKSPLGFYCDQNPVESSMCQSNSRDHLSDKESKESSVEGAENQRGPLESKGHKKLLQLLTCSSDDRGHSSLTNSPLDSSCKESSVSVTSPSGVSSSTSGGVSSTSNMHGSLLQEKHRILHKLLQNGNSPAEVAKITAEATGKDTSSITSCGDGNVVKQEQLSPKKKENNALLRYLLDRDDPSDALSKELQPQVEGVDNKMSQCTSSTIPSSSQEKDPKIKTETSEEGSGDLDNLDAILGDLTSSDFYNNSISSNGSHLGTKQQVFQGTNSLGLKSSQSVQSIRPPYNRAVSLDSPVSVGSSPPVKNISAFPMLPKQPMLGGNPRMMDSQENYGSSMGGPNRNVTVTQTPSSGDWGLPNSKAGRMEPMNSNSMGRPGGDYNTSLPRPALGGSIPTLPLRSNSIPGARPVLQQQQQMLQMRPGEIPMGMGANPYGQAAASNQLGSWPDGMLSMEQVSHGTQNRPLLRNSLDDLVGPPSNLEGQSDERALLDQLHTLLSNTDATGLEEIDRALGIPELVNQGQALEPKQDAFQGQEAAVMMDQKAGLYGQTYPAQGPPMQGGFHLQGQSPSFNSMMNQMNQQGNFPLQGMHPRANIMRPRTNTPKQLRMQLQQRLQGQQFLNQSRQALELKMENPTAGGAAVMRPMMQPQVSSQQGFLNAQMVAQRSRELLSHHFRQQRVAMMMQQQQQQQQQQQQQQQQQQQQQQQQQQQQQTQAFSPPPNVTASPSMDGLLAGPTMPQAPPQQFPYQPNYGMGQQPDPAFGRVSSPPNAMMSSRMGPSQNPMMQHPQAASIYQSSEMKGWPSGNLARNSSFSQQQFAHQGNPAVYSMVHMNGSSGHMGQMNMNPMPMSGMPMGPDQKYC

SMILES	inhibition
COc1ccc(Cc2noc(CN3CCN(c4ccc(Cl)cn4)CC3)n2)cc1OC	14.7%
CCN(CC)CCNC(=O)c1ccc2c(c1NCCO)C(=O)c1ccccc1C2=O	-15.3%
c1ccc(CNc2c3ccccc3nc3ccccc23)cc1	11.8%
Cc1sc(NC(=O)Cc2ccc3c(c2)OCO3)nc1-c1ccc2c(c1)CCN2C(=O)c1ccc(F)cc1	13.6%
Cc1cc2[nH]c3ccccc3c2c(C)n1	-0.94%
COc1ccc(-n2ncc3c(N4CCCCC4)ncnc32)cc1	51.2% (active)
CC(C)c1nc(NCCO)c(C#N)c2c1CCCC2	40%
Cc1csc(CNc2ncnc3ccc(-c4ccoc4)cc23)c1	52.7% (active)
CSc1ncnc2c1ncn2CC(=O)C1CCC2C3CCC4=CC(=O)CCC4(C)C3CCC12C (stereo not given)	19.5%
CCN1CCN(c2ccc(Nc3ccnc4ccccc34)cc2)CC1	43.5% (active)
Cc1ccc(-n2c(O)c(C=Nc3cc(C)on3)c3ccccc3c2=O)c(C)c1	52.8% (active)
CCn1nc(C)c(CNC(=O)c2cc(COc3ccc(F)cc3Cl)on2)c1C	12.7%
Cc1nc2ccc(NC(=O)c3ccc(Cl)c(S(=O)(=O)N(C)c4ccccc4)c3)cc2s1	19.2%
CC(=O)NC(C)c1cc(Cl)c2cccnc2c1O (stereo not given)	20.2%
COc1cc2c(cc1OC)C(C)N(C(=O)c1cccc([N+](=O)[O-])c1)CC2 (stereo not given)	34%
Cn1c(CC(=O)Nc2ccc(Cl)c(Cl)c2)nnc1SCC(=O)N1CCN(c2ccccc2)CC1	14.9%
CC(C)(C)OC(=O)NCC(=O)Oc1cc2oc(=O)cc(-c3ccccc3)c2cc1Cl	21.9%
CCc1ccc(-c2cc(C(F)(F)F)n3nc(C(=O)Nc4cnn(Cc5ccc(C)cc5)c4)cc3n2)s1	10.1%
CCOc1cc(C(N)=O)cc(Br)c1OC	29.6%
CCc1ccc2[nH]c3nc(N/N=C/c4cccc(O)c4)nnc3c2c1	37.2%

SMILES	inhibition
Cc1cc(C(=O)COC(=O)c2cccc(NS(C)(=O)=O)c2)c(C)n1CC1CCCO1 (stereo not given)	19.3%
O=C(Nc1c2ccccc2nc2ccccc12)C(Cl)(Cl)Cl	-27%
CC1CCc2c(sc(NC(=O)c3cccs3)c2C(=O)O)C1 (stereo not given)	33.8%
CCCCNc1nc2c(c(=O)n(C)c(=O)n2C)n1Cc1cccc(OC)c1	11.7%
Cc1c2ccncc2cc2c1[nH]c1ccccc12	48.7% (active)
Cc1c(-c2ccccc2)oc2c(C(=O)N3CCN(c4ccc([N+](=O)[O-])cc4)CC3)cccc2c1=O	54.4% (active)
COC1C(CO)OC(n2c3c(Cl)cccc3c3c4c(c5c6cccc(Cl)c6[nH]c5c32)C(=O)NC4=O)C(O)C1O (stereo not given)	68.3% (active)
CN1CCN(c2ncnc3scc(-c4ccccc4Cl)c23)CC1	59.6% (active)
CC1CCN(Cc2c(C(=O)N/N=C/c3cc(Br)ccc3O)nnn2-c2nonc2N)CC1	75.4% (active)
CCc1nc(Cl)c(C#N)c2c1CCCC2	43.2% (active)
O=C(C1CCC(CNS(=O)(=O)c2cccs2)CC1)N1CCN(c2ccc(Cl)cc2)CC1 (stereo not given)	13.8%
COc1ccc(Nc2nc(N3CCCC3)nc3ccccc23)c(OC)c1	16.8%
CCOc1cc(/C=C2\CN(C)C/C(=C\c3ccc(O)c(OCC)c3)C2=O)ccc1O	56.2% (active)
O=C(Nc1cccc(Cl)c1)Nc1nnc(-c2ccncc2)s1	40.1%
Cc1ccc(S(=O)(=O)N2[C@@H](c3ccc(C(C)(C)C)cc3)C(C(=O)O)=CC[C@H]2c2ccc(Cl)cc2)cc1	16.6%
N#Cc1c2ccc(O)cc2n2ccccc12	41.8%
Oc1ccc(-c2n[nH]c(=S)n2-c2ccc3c(c2)OCCO3)c(O)c1	50% (active)
CCSCCc1nnc(NC(=O)Nc2cccc(C(F)(F)F)c2)s1	47.7% (active)
CCCCN(CCCC)c1ncnc2nc[nH]c12	43.2% (active)
O=C(NCc1ccco1)c1ccc2c(c1)N(Cc1ccccc1)CCS2	4.13%

Tested on: transactivating tegument protein VP16 (Human herpesvirus 1), Gal4-VP16 luciferase reporter
Assay: VP16 transactivation inhibitors, counter-screen for SRC3 inhibitor project, cell-based, luminescence, high throughput (AID 588794; in the data active = inhibition above about 30%)
Details: mammalian cells, VP16-driven luciferase reporter luminescence; at 3.6 µM; active compounds read high

SMILES	inhibition
COc1ccc(Cc2noc(CN3CCN(c4ccc(Cl)cn4)CC3)n2)cc1OC	21.5%
CCN(CC)CCNC(=O)c1ccc2c(c1NCCO)C(=O)c1ccccc1C2=O	-1.86%
c1ccc(CNc2c3ccccc3nc3ccccc23)cc1	43.6% (active)
Cc1sc(NC(=O)Cc2ccc3c(c2)OCO3)nc1-c1ccc2c(c1)CCN2C(=O)c1ccc(F)cc1	30.3% (active)
Cc1cc2[nH]c3ccccc3c2c(C)n1	18.7%
COc1ccc(-n2ncc3c(N4CCCCC4)ncnc32)cc1	41.7% (active)
CC(C)c1nc(NCCO)c(C#N)c2c1CCCC2	30% (active)
Cc1csc(CNc2ncnc3ccc(-c4ccoc4)cc23)c1	47.6% (active)
CSc1ncnc2c1ncn2CC(=O)C1CCC2C3CCC4=CC(=O)CCC4(C)C3CCC12C (stereo not given)	12.2%
CCN1CCN(c2ccc(Nc3ccnc4ccccc34)cc2)CC1	32.1% (active)
Cc1ccc(-n2c(O)c(C=Nc3cc(C)on3)c3ccccc3c2=O)c(C)c1	39.9% (active)
CCn1nc(C)c(CNC(=O)c2cc(COc3ccc(F)cc3Cl)on2)c1C	28.5%
Cc1nc2ccc(NC(=O)c3ccc(Cl)c(S(=O)(=O)N(C)c4ccccc4)c3)cc2s1	35.7% (active)
CC(=O)NC(C)c1cc(Cl)c2cccnc2c1O (stereo not given)	2.75%
COc1cc2c(cc1OC)C(C)N(C(=O)c1cccc([N+](=O)[O-])c1)CC2 (stereo not given)	23.4%
Cn1c(CC(=O)Nc2ccc(Cl)c(Cl)c2)nnc1SCC(=O)N1CCN(c2ccccc2)CC1	12.5%
CC(C)(C)OC(=O)NCC(=O)Oc1cc2oc(=O)cc(-c3ccccc3)c2cc1Cl	15.7%
CCc1ccc(-c2cc(C(F)(F)F)n3nc(C(=O)Nc4cnn(Cc5ccc(C)cc5)c4)cc3n2)s1	9.55%
CCOc1cc(C(N)=O)cc(Br)c1OC	20.8%
CCc1ccc2[nH]c3nc(N/N=C/c4cccc(O)c4)nnc3c2c1	64.4% (active)

SMILES	inhibition
Cc1cc(C(=O)COC(=O)c2cccc(NS(C)(=O)=O)c2)c(C)n1CC1CCCO1 (stereo not given)	-22.1%
O=C(Nc1c2ccccc2nc2ccccc12)C(Cl)(Cl)Cl	10.5%
CC1CCc2c(sc(NC(=O)c3cccs3)c2C(=O)O)C1 (stereo not given)	60.6% (active)
CCCCNc1nc2c(c(=O)n(C)c(=O)n2C)n1Cc1cccc(OC)c1	25.3%
Cc1c2ccncc2cc2c1[nH]c1ccccc12	33.5% (active)
Cc1c(-c2ccccc2)oc2c(C(=O)N3CCN(c4ccc([N+](=O)[O-])cc4)CC3)cccc2c1=O	32.5% (active)
COC1C(CO)OC(n2c3c(Cl)cccc3c3c4c(c5c6cccc(Cl)c6[nH]c5c32)C(=O)NC4=O)C(O)C1O (stereo not given)	49.2% (active)
CN1CCN(c2ncnc3scc(-c4ccccc4Cl)c23)CC1	41.5% (active)
CC1CCN(Cc2c(C(=O)N/N=C/c3cc(Br)ccc3O)nnn2-c2nonc2N)CC1	83.5% (active)
CCc1nc(Cl)c(C#N)c2c1CCCC2	34.1% (active)
O=C(C1CCC(CNS(=O)(=O)c2cccs2)CC1)N1CCN(c2ccc(Cl)cc2)CC1 (stereo not given)	30.5% (active)
COc1ccc(Nc2nc(N3CCCC3)nc3ccccc23)c(OC)c1	37.1% (active)
CCOc1cc(/C=C2\CN(C)C/C(=C\c3ccc(O)c(OCC)c3)C2=O)ccc1O	60.4% (active)
O=C(Nc1cccc(Cl)c1)Nc1nnc(-c2ccncc2)s1	31.9% (active)
Cc1ccc(S(=O)(=O)N2[C@@H](c3ccc(C(C)(C)C)cc3)C(C(=O)O)=CC[C@H]2c2ccc(Cl)cc2)cc1	23.9%
N#Cc1c2ccc(O)cc2n2ccccc12	21.9%
Oc1ccc(-c2n[nH]c(=S)n2-c2ccc3c(c2)OCCO3)c(O)c1	34% (active)
CCSCCc1nnc(NC(=O)Nc2cccc(C(F)(F)F)c2)s1	43.8% (active)
CCCCN(CCCC)c1ncnc2nc[nH]c12	30.1% (active)
O=C(NCc1ccco1)c1ccc2c(c1)N(Cc1ccccc1)CCS2	6.64%
